From PubChem BioAssay AID374 (University of Pittsburgh Molecular Library Screening Center, 2006) come the findings set out here.

The campaign covered roughly 65,000 compounds. About 100 (0.15%) were called active. Only a selection was taken, and actives are over-represented in it overall. Unmarked numbers belong to inactive results.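 Rule for the calls: active = inhibition above about 50% (limit read from the data); inconclusive = inhibition over screen mean plus 3 SD, below that limit; inactive = the rest.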

The target in the test is Dual specificity protein phosphatase 1 (Homo sapiens) (UniProt P28562). Nature of the test: blockers of human DUSP1 activity – biochemical, in vitro, primary screen (AID 374).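 Note: 0% = DMSO max control wells and 100% = wells with enzyme stopped by NaOH.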 Conditions: recombinant MKP-1, OMFP hydrolysis fluorescence; active compounds read high;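 compounds tested at a single concentration somewhere between 10 and 100 µM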.
Dual specificity protein phosphatase 1 (Homo sapiens), sequence (P28562 whole entry, looked up): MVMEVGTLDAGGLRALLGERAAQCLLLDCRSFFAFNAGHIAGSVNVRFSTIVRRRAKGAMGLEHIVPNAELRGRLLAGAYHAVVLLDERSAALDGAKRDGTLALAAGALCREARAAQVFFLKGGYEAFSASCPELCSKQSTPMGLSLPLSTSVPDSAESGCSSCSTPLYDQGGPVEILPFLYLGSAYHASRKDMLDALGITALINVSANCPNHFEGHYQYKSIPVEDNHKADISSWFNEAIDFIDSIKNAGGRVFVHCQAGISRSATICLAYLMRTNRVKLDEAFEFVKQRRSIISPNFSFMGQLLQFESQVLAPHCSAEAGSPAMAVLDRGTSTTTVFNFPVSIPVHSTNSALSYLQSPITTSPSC
Take `COC(=O)N(c1ccc(OC)cc1)P1(=S)OCCC(C)O1` (stereo not given): the inhibition was 100% (active).

Turning to `CCc1nc2ccccc2c(=O)n1-c1cccc(OC)c1`, the inhibition was 2.83%.

As to `COC(=O)C(c1ccccc1)N1CCCCCC1` (stereo not given), the inhibition is -10.8%.

As to `CCOC(=O)c1c(N)n(Cc2ccccc2)c2nc3ccccc3nc12`, the inhibition is 32.1%.

Turning to `CCN(CC)CCOC(=O)c1cc2cc(COC)ccc2o1`, the inhibition was 2.26%.
